Records with an inconclusive call do not appear. A call without a number means that no potency is given here. Calls of active or inactive are those of the source. The call rests on the fitted dose curve; in most records, active means well fitted cell-killing curve with a large enough effect; inconclusive means small, poorly fitted or top-dose-only effect; inactive means flat fitted curve, though single readings scatter.

Drawing on PubChem BioAssay (NCATS), this text covers Potency for 40 molecules.

The assay is described as follows: Cell Viability - LYMP2-014 (AID 983).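 Further: cells exposed to compound for 24 h at 37 °C; nearly all actives have a fitted effect of over 50% in size.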 Particulars: LYMP2-014 lymphoblastoid cells, viability qHTS; series mostly up to 92.2 µM. The source says:
NIH Chemical Genomics Center [NCGC]
NIH Molecular Libraries Screening Centers Network [MLSCN]
National Institutes of Environmental Health Sciences [NIEHS]
National Toxicology Program [NTP]
We have developed a 1536-well cell-based assay for quantitative high throughput screening (qHTS) against a number of cell lines to determine in vitro cytotoxicity of small molecules. This particular assay uses a human lymphoblastoid cell line (LYMP2-014) purchased from Coriell Institute for Medical Research.
NCGC Assay Protocol Summary:
The CellTiter-Glo luminescent cell viability assay (Promega) is a homogeneous method to measure the number of viable cells in culture. The end point readout of this assay is based on quantitation of intracellular ATP, an indicator of metabolic activity, using the luciferase reaction. Luciferase catalyzes the oxidation of beetle Luciferin to oxyluciferin and light in the presence of ATP. The luminescent signal is proportional to amount of ATP present.
Using the CellTiter-Glo luminescent cell viability assay, the amount of cellular ATP was measured in the lymphoblastoid cell line with complete culture medium following compound treatment for 24 hours. The assay was performed in opaque white Kalypsys 1536-well plates. In the screen, tetraoctylammonium bromide was used as positive control. Library compounds were measured for their ability to cause acute toxicity in the cell line, as reflected by a decrease in intracellular ATP levels, in a concentration-dependent manner. […] AC50 values were determined from concentration-response data modeled with the standard Hill equation.
qHTS protocol for CellTiter Glo lymphoblastoid cellular assay
[Step] [Parameter] [Value] [Description]
1. Reagent; 5 uL; 2500 lymphoblastoid cells/well
2. Time; 5 hr; 37 C incubation
4. Controls; 23 nL; Tetraoctylammonium bromide 6.4pM to 92 uM
5. Time; 24 hr; 37 C incubation
6. Reagent; 5 uL; CellTiter Glo reagent
7. Time; 30 min; Room Temperature
8. Detection; Luminescence; Viewlux plate reader
Keywords: cell viability, cytotoxicity, lymphoblastoid cell line, luminescence, NTPHTS, NTPHTS_NCGC, NIEHS, DSSTox, MLSMR, MLSCN, NIH Roadmap, qHTS, NCGC
On to `CC(C)C=O`, for which the Potency entry was “inactive”.

Take `CCCOCC(C)O` (stereo not given): the Potency result was “inactive”. Then `C/C=C(/C)C#N`, with “inactive”; and `Cc1ccc2c(c1[N+](=O)[O-])C(=O)c1ccccc1C2=O`, with “inactive”. `C=Cc1ccc(C=C)cc1`: the Potency entry was “inactive”. The entry for `CN(C)CCCNCCCN` is “inactive”; for `COC(=O)CS` it is “inactive”.

In the case of `CC(=O)OCc1ccco1`, the Potency entry is “inactive”.

Take `CCCC(C)CO` (stereo not given): the Potency result is “inactive”. Then `ClC/C=C/CCl`, with “inactive”. Then `CCOc1ccccc1N`, with “inactive”; and `COc1cccc2sc(N)nc12`, with “inactive”.

Turning to `O=c1[nH][nH]c(=O)c2cc([N+](=O)[O-])ccc12`, the Potency result is “inactive”.

As to `Cc1cccc([N+](=O)[O-])c1C(=O)O`, the Potency entry is “inactive”. The entry for `CCCCCO` is “inactive”; for `c1ccsc1` it is “inactive”; for `CCCCOCCOCCOCCCC` it is “inactive”. Regarding `CCCCOCCOCCSC#N`, the Potency entry was “inactive”.

`CCCCC(CC)C(=O)O` (stereo not given): the Potency entry was “inactive”.

`O=C(O)c1ccc(Cl)cc1Cl`: the Potency result was “inactive”. The entry for `Nc1ccc(Cl)cc1[N+](=O)[O-]` is “inactive”; for `CCOc1cc(OCC)c(C(C)=O)cc1OCC` it is “inactive”; for `CCC(O)C(C)(C)C` (stereo not given) it is “inactive”. Then `Cc1ccccc1C#N`, with “inactive”. The entry for `CC(C)CO` is “inactive”. Consider `C1CCC2OC2C1` (stereo not given), for which the Potency result is “inactive”. Take `Nc1cccc(N)c1`: the Potency entry was “inactive”. The entry for `Cc1ccc(C(=O)O)cc1` is “inactive”. The entry for `NC(=S)NNC(N)=S` is “inactive”.

As to `O=P(O)(OCc1ccccc1)OCc1ccccc1`, the Potency entry is “inactive”. As for `Nc1nc(CC(=O)O)cs1`, the Potency entry was “inactive”. The entry for `C1CCOC1` is “inactive”; for `CCCCC(CC)CO` (stereo not given) it is “inactive”. The entry for `Cc1c(C(=O)O)cccc1[N+](=O)[O-]` is “inactive”. The entry for `Cc1cc(C2(c3cc(C)c(O)cc3C)OS(=O)(=O)c3ccccc32)c(C)cc1O` is “inactive”; for `O=C(O)CNC(=O)c1ccc(CO)o1` it is “inactive”. With `Cc1cscn1`, the Potency result was “inactive”. Then `Nc1ccccc1[N+](=O)[O-]`, with “inactive”; and `CC1(N)CCC(C(C)(C)N)CC1` (stereo not given), with “inactive”. The entry for `N#Cc1ccccc1` is “inactive”.
